Bioassay records: PubChem BioAssay, National Center for Advancing Translational Sciences (NCATS)
IL1B secr inh = inhibitors of inflammasome signaling (IL-1 beta secretion); AID 743279; activity change, % at 57.5 µM; 360,000 tested, 4.7% active; THP-1 LPS/ATP IL-1B secretion, AlphaLISA, 16 h; active compounds read low; in the data active = activity change below about -50%; inconclusive = mostly about -30% to -49%
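THP-1 cells pretreated 1 hr with compounds (up to 57.5 uM final), then stimulated with LPS (250 ng/mL final) plus ATP (1.25 mM final); secreted IL-1B measured by AlphaLISA after 16 hr, decreased signal indicating inhibition.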
TDP1 cell noCPT = qHTS for Inhibitors of human tyrosyl-DNA phosphodiesterase 1 (TDP1): qHTS in cells in absence of CPT; Potency, µM (highest dose often 46.2 µM), inactives show at the highest dose activity change, negative = growth inhibition, usual class: inhibitors; AID 686978, 2013; 420,000 tested, 15% active; DT40 Tdp1-/- hTDP1 cells, no CPT, ATP luminescence, 48 h; also: potency is read from the fitted curve at half-maximal effect; nearly all actives have a fitted effect of over 55% in size
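A cellular qHTS used chicken DT40 cells lacking endogenous Tdp1 but carrying stably transfected human TDP1. Compounds were applied without camptothecin, and cell growth kinetics were judged by ATP-dependent luminescence after ≥48 hr.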
HT1080 IDH1KD tx = HT-1080 IDH1 knockdown cell toxicity (counter line); 360,000 tested, 2% active; HT-1080 IDH1 knockdown viability, ATP luminescence, 48 h; Potency, µM (series often up to 46.1 µM), without a hit: top-dose activity, negative = toxicity, hits mostly cytotoxic;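 also: potency is read from the fitted curve at half-maximal effect; 0% = DMSO wells and -100% = cell-free medium wells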
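Assay cells: HT-1080 with IDH1 knockdown, 750 per well, RPMI/5% FBS. Exposure: 48 h at 37 °C following 2 h pre-incubation. Read: CellTiter-Glo luminescence; fitted concentration-response, curve class assigned.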
12-LOX inh = ALOX12 (human) lipoxygenase inhibition; 580,000 tested, 1.1% active; AID 1671190; Potency, µM (series often up to 108 µM), inactives show at the top dose activity change, negative = inhibition, hits mostly inhibitors; purified 12hLO, xylenol orange hydroperoxide absorbance; P18054; also: potency is read from the fitted curve at half-maximal effect
Target sequence (P18054 whole entry, looked up): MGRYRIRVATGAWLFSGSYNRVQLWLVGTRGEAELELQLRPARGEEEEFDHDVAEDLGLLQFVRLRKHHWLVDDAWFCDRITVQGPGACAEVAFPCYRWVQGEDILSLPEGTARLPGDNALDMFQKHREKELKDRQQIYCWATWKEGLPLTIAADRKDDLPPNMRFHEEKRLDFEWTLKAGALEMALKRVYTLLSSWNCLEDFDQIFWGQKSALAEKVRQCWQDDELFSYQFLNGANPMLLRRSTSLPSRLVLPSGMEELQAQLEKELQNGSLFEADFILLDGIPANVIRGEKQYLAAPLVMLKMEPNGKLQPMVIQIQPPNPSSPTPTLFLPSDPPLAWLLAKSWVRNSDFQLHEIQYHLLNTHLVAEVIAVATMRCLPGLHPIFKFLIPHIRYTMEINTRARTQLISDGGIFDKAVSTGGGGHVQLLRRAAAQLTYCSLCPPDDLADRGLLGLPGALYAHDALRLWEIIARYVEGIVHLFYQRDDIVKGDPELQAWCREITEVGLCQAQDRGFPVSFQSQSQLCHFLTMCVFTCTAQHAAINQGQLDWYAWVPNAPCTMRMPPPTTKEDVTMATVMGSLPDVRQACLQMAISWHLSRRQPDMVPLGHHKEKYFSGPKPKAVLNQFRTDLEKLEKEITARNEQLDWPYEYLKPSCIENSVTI
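Purified human 12hLO (150 nM final) in 25 mM Hepes, 0.01% Triton X-100, pH 7.0 was preincubated 15 min at room temperature with compound. Then 40 uM arachidonic acid was added, 30 min. Hydroperoxide was read by Fe-XO absorbance ratio 573/405 nm.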
HT1080-NT tox = kills 2HG-producing HT-1080-NT fibrosarcoma cells; Potency, µM (titrated, usually from 46.1 µM), without a hit: at the highest dose activity, negative = less viability, actives largely listed as cytotoxic; AID 686970; 360,000 tested, 1.6% active; HT-1080-NT fibrosarcoma viability, CellTiter-Glo ATP luminescence, 48 h;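 also: NT is the 2HG producing partner of a matched IDH1 knockdown line; potency is read from the fitted curve at half-maximal effect; 0% = DMSO-treated cells and -100% = media-only wells without cells; nearly all actives have a fitted effect of over 55% in size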
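HT-1080-NT fibrosarcoma cells (2HG-overproducing), 750 cells/well in RPMI with 5% FBS, dosed after 2 h and incubated 48 h at 37C. CellTiter-Glo luminescence normalized to DMSO and no-cell wells; concentration-response curves fitted and classed.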
TDP1 cell CPT = growth inhibition of DT40 Tdp1-/-;hTDP1 cells with camptothecin (screen for TDP1 inhibitors); chicken DT40 Tdp1-/-;hTDP1 cells + 20 nM CPT, ATP luminescence, 48 h; Potency, µM (highest dose often 46.2 µM), inactives show at the top dose activity change, negative = growth inhibition, actives largely listed as inhibitors; 420,000 tested, 12% active; AID 686979; also: potency is read from the fitted curve at half-maximal effect; nearly all actives have a fitted effect of over 55% in size
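Chicken DT40 Tdp1-/- cells stably complemented with human TDP1 were seeded at 400 cells/well in medium containing 20 nM camptothecin, exposed to pin-transferred compounds, and grown at 37 °C for at least 48 hr. Viability was read as ATP luminescence.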
The depositor's hits bear a star; ? = inconclusive; · = no result given; [ ] = dose if it differs, or a comment. The full list was thinned out, with hits kept by preference. Unless noted, calls follow the shape of the dose curve; as a rule, active = well fitted curve in the direction sought with a large enough effect; inconclusive = small, poorly fitted or top-dose-only effect, or another doubt; inactive = no such curve, though single readings can be large; an effect the other way counts as inactive or inconclusive. Unless noted, % is scaled to controls: 0 for no effect and ±100 for the full control effect.

SMILES | IL1B secr inh | TDP1 cell noCPT | HT1080 IDH1KD tx | 12-LOX inh | HT1080-NT tox | TDP1 cell CPT
CN(CC(=O)Nc1ccccc1OC(F)(F)F)S(=O)(=O)c1ccc2ccccc2c1 | · | · | · | -6% | · | ·
COCCNC(=O)C1(C)CCCN(Cc2ccc(-c3ccccc3)o2)C1 (configuration not stated) | -6 | ? | 1% | 0% | -16% | ?
O=C(OCC(=O)N1CCCc2ccccc21)c1cnc(Cl)c(Cl)c1 | -85* | 7% | -6% | -9% | -3% | -9%
Cc1ccc(OCc2nc(C#N)c(NCc3cccnc3)o2)c(C)c1 | · | · | · | -39% | · | ·
COc1ccc(Cl)cc1NC(=O)CN1CCc2ccccc2C1 | -81* | -4% | 9% | 20% | -12% | -30%
CCCc1nc(-c2cc3ccc(C)cc3[nH]c2=O)no1 | -4 | -6% | 5% | 0% | 2% | -27%
Cc1cc(C)c(C(=O)/C=C/c2ccc(C(C)C)cc2)c(=O)[nH]1 | -117* | 16µM* | 16µM* | -17% | -21% | 23µM*
CN(C)c1ncc2nc(CCc3ccccc3)c(=O)n(Cc3cccs3)c2n1 | · | 16µM* | · | ? | · | ?
COC(=O)c1c(C)[nH]c(-c2csc(NC3CC3)n2)c1C | · | · | · | 32µM* | · | ·
CCCn1c(=O)n(CC(=O)Nc2ccc(Cl)cc2)c(=O)c2c1nc(C)n2CCOC | · | · | · | -5% | · | ·
CCN(CC)C(=O)c1sc2c(c1C)c(=O)n(CCc1ccccc1)c(=O)n2Cc1ccc(C)cc1 | · | ? | · | -26% | · | 21µM*
C=CCN(c1ccccc1OC)S(=O)(=O)c1cccc(C(=O)NC2=NCCS2)c1 | -11 | 23µM* | 2% | 0% | 2% | ?
O=C(NC1CCCCC1)c1ccc(CSc2nc3cccnc3n2Cc2ccccc2)cc1 | · | ? | · | 7% | · | ?
COc1cccc(N2CCN(C(=O)c3ccc(CS(=O)c4ccc(Cl)cc4)o3)CC2)c1 (configuration not stated) | 24 | 0.92µM* | 1.8µM* | ? | ? | 0.73µM*
CC1(C(=O)Nc2ccc3c(c2)OCCO3)CCN1C(=O)C/C=C/c1ccccc1 (configuration not stated) | -6 | ? | 12% | 7% | 23% | 29µM*
C(=C\c1ccncc1)/c1ccccc1 | 0 | 10% | 19% | 0% | 24% | -3%
CCC(C)NC(=O)C1=CC(c2cc(OC)ccc2OC)=NS(=O)(=O)N1C (configuration not stated) | · | · | · | -6% | · | ·
O=C(NC(=S)N1CCN(c2ccc(Cl)cc2[N+](=O)[O-])CC1)c1cccs1 | 26 | 21µM* | -4% | · | -3% | 9.2µM*
CC(C)(O)CCc1c(-c2ccc(O)cc2O)oc2c3c(cc(O)c2c1=O)OC(C)(C)C=C3 | -14 | 16µM* | -15% | 45µM* | 0% | 12µM*
COC(=O)CCC/C=C1/SCC(NC(=O)c2ccccc2)C1O (configuration not stated) | -6 | -5% | 3% | -14% | 11% | -6%
COc1cc(OC)cc(C(=O)NC(C)CNc2ccc(Cl)cc2[N+](=O)[O-])c1 (configuration not stated) | -6 | 8.2µM* | -2% | -5% | -7% | ?
NCCOc1ccc(C23CC4CC(CC(C4)C2)C3)cc1 | -81* | 3.7µM* | ? | ? | 1% | 3.7µM*
CCOc1ncccc1C(=O)OCC(=O)Nc1nnc(-c2ccccc2)o1 | 9 | 23µM* | -3% | -1% | 0% | ?
O=S(=O)(NCCc1nnc2ccc(SCc3cccc(F)c3)nn12)c1ccccc1 | · | · | · | 39% | · | ·
COc1ccccc1NC(=O)Nc1ccc(Cc2ccncc2)cc1 | -87* | -3% | -7% | -3% | 0% | 8%
SMILES | IL1B secr inh | TDP1 cell noCPT | HT1080 IDH1KD tx | 12-LOX inh | HT1080-NT tox | TDP1 cell CPT
COc1cc(/C=C/C(=O)c2ccc(F)cc2)cc(OC)c1OC | -74* | 16µM* | 18µM* | 76% | 23µM* | ?
C=CCOC(=O)C1=C(C)N=C2SC=C(CC(=O)N3CCCC3)N2C1c1ccc(F)cc1 (configuration not stated) | · | · | · | 18% | · | ·
CCCCCCCCCC[n+]1cccc(Br)c1 | · | 5µM* | · | · | · | 1.4µM*
CC(C(=O)Nc1cccc([N+](=O)[O-])c1)N1CCN(C/C=C/c2ccccc2)CC1 (configuration not stated) | -72* | ? | -4% | -25% | 1% | ?
CCCC[C@@H](C=O)NC(=O)[C@H](CC(C)C)NC(=O)[C@H](CC(C)C)NC(C)=O | · | 1.1µM* | · | 7% | · | 1.3µM*
COc1ccccc1NC(=O)CSCc1cc(=O)c2cccc(Cl)c2[nH]1 | · | -7% | · | ? | · | -16%
Cc1onc(-c2ccccc2)c1C(=O)OCc1nnc(-c2ccc([N+](=O)[O-])cc2)o1 | -13 | ? | -4% | 9% | 2% | ?
Cc1c(F)cccc1NC(=O)CCC(=O)O | 5 | -11% | -6% | 0%[57.4 µM] | 2% | -5%
COc1cccc(-c2ncc3ccccc3c2COC(=O)N2CCOCC2)c1 | -21 | ? | 6% | 4% | -4% | ?
O=C(CN1CC[C@H](N2CCOCC2)[C@H](CCCO)C1)NCc1ccccc1 | · | · | · | -5% | · | ·
O=C(NNC1=C(C(=O)C(F)(F)F)CCC1)c1ccc(Br)cc1 | 37 | 16µM* | 10µM* | -14% | ? | ?
CSc1ccccc1C(=O)NCc1ccc2c(c1)OCO2 | -4 | -5% | 18% | 24% | 15% | 6%
Cc1c(CCCN)c2ccccc2n1Cc1ccccc1 | -71* | 16µM* | 21µM* | -20% | ? | ?
Cc1ccc(-n2nnnc2SCC(=O)Nc2cccc(NC(=O)c3ccco3)c2)cc1C | 146 | 16µM* | -26% | 26% | -15% | ?
CCOC(=O)c1c(-c2ccc(C)o2)csc1NC(=O)COC(=O)c1cccs1 | -5 | 18µM* | -10% | -21% | -4% | ?
NC(=S)N/N=C\c1c(OCc2ccccc2Cl)ccc2ccccc12 | -19 | ? | -11% | 22µM* | -12% | 6.5µM*
